Shown are actives, neighbours in structure and some others; about 0.3% of the full set was active somewhere.
mcGAS inh: cyclic GMP-AMP synthase inhibitors, mouse, primary biochemical chemiluminescence; inhibition, % at 12.5 µM; Q8C6L5; AID 1259399, 2018; recombinant cGAS, Kinase-Glo ATP depletion luminescence; actives 0.15% (n = 160,000);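 note: 0% = negative control wells and 100% = reference inhibitor with no enzyme activity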
hcGAS inh: Primary biochemical luminescence assay for human cyclic GMP-AMP synthase inhibitors; Q8N884; recombinant h-cGAS, ATP depletion, Kinase-Glo luminescence; inhibition, % at 12.5 µM; actives 0.081% (n = 290,000); AID 1259398, 2018;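 note: 0% = vehicle reaction and 100% = reaction without DNA for no activity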
Target sequence (Q8N884 whole entry, looked up): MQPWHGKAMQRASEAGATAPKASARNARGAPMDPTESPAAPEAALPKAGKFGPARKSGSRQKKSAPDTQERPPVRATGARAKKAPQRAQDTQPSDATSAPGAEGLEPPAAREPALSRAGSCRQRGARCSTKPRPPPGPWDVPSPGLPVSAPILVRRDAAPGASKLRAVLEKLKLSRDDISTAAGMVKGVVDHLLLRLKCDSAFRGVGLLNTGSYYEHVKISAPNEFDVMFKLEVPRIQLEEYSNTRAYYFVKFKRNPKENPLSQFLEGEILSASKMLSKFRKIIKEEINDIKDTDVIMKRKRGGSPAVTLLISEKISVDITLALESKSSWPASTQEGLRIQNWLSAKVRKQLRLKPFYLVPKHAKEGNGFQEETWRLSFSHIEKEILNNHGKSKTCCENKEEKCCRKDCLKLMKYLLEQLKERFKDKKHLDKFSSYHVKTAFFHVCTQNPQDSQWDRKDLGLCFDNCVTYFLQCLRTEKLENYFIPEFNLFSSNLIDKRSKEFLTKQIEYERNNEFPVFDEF
NPYLR7 agonist: agonists of mosquito NPYLR7 receptor, primary screen, cell-based, Aedes aegypti, calcium fluorescence, mosquito biting behavior; HEK293T NPYLR7/Galpha15, GCaMP6s calcium fluorescence; activation, % at 10 µM; actives 0.15% (n = 270,000); AID 1259423, 2018; in the data active = activation above about 40%;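 note: 0% = vehicle and 100% = reference agonist at the receptor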
An asterisk follows results filed as active; x = not tested or not shown; ! = not confirmed by another sample. Cut-off read from the data, not from the text of the source, unless noted: active = inhibition above about 40%; inactive = the rest.

SMILES	mcGAS inh	hcGAS inh	NPYLR7 agonist
c1ccc(CNc2nc(NCCc3ccncc3)c3sccc3n2)cc1	x	-11	59*
CC(C)c1nc(NC(=O)c2[nH]ncc2Br)n(C)n1	x	49*	85*
O=C1/C(=C/c2cc3cc(Br)ccc3o2)Oc2c1ccc(O)c2CN1CCCC1	-8	-8	20
O=C(CN1CCc2ccccc2C1)NCC1CCN(c2ccccc2)C1 (stereo unspecified)	x	-13	-2
O=C(NCC(=O)N1CCc2sccc2C1)c1ccc2c(c1)OCO2	-3	4	0
COc1ccc(C)cc1CN(C)C(=O)c1ccc(=O)[nH]n1	x	-7	-1
CCC(C(=O)N1CCN(C(C(=O)NCCc2ccccn2)C2CCCC2)CC1)c1ccccc1 (stereo unspecified)	-4	-4	-4
COc1cc(C=C2N=C(c3ccc4c(c3)OCO4)OC2=O)cc2c1OCCO2	x	-4	97*
COCCNC(=O)c1nn(-c2cccc(C)c2)c(=O)n(Cc2ccccc2Cl)c1=O	-6	-4	12
O=c1[nH]c2ccccc2n2c(=S)[nH]nc12	52*	38	0
Cc1ccc(Nc2nc3c([nH]2)c(=O)n(C)c(=O)n3C)cc1	-11	-5	6
Cc1ccc(C(=O)NCC(=O)Nc2ccc(N3CCCCC3)cc2)cc1	x	-7	7
CSc1nc2c(cnn2Cc2ccccc2)c(=O)[nH]1	x	-8	-5
CCOc1cc(/C=C2/NC(=S)NC2=O)cc(Br)c1O	5	4	52*
O=C(O[C@@H]1Cc2c(O)cc(O)cc2O[C@@H]1c1cc(O)c(O)c(O)c1)c1cc(O)c(O)c(O)c1	x	73*!	-10
N#CC(=Cc1ccc(Cl)cc1Cl)C(N)=S	67*	-6	7
Cc1ccc2c(c1)oc(=O)n2C1CCN(C(=O)c2cccs2)CC1	-3	0	0
CC(=O)C1=C(O)C=C2Oc3c(C(C)=O)c(O)c(C)c(O)c3C2(C)C1=O (stereo unspecified)	86*	78*	1
Oc1ccccc1C(Nc1ccccn1)c1ccc2cccnc2c1O (stereo unspecified)	x	6	2
O=c1ccn(C2CC2)c(SCc2cn3ccccc3n2)n1	x	-11	8
CC1=NC2=C(C(=O)CC(c3ccccc3)C2)C(c2ccccc2Br)C1C#N (stereo unspecified)	-5	-5	2
Cn1c(Cn2c(=O)cnc3cc(F)c(F)cc32)cc(=O)n(C)c1=O	x	-5	2
CCCCSc1nc2c(c(=O)n1-c1ccccc1OC)SCC2	x	-7	0
C=CC(=O)N1CCN(c2nc3ccccc3nc2C(=O)OCC)CC1	-4	-10	12
CCN1CCN(Cc2c(O)ccc3c2O/C(=C\c2cc4cc(Br)ccc4o2)C3=O)CC1	-3	-7	79*
SMILES	mcGAS inh	hcGAS inh	NPYLR7 agonist
O=C(COc1ccc2oc3c(c2c1)CCCC3)Nc1ccccc1	-5	-6	11
Cc1cc(C)n(CC2(CNCC(=O)Nc3cccc(C)c3C)CC2)n1	x	1	12
O=c1oc2ccc3ccccc3c2cc1-c1nnc(-c2ccccc2)o1	-2	46*	-6
CC(C)(C)c1ccc(/C=C2\SC(=S)NC2=O)cc1	-1	7	-11
N#Cc1c(N)nc(SCC(=O)c2ccccc2)c(C#N)c1-c1ccc(O)cc1	-3	-1	-4
O=C(Nc1cccc(C(=O)Nc2ccc(S(=O)(=O)O)c3cc(S(=O)(=O)O)cc(S(=O)(=O)O)c23)c1)Nc1cccc(C(=O)Nc2ccc(S(=O)(=O)O)c3cc(S(=O)(=O)O)cc(S(=O)(=O)O)c23)c1	86*	-1	-2
Cn1c(-c2ccncc2)nn(CN2CCN(c3ccccc3)CC2)c1=S	x	-4	8
CCN(CCCNC(=O)Cn1cnc2ccccc2c1=O)c1ccccc1	-2	0	-3
Cc1csc(-c2cc3ccc(O)c(CN4CCN(CCO)CC4)c3oc2=O)n1	x	-3	69*
Cc1cccc2sc(N(Cc3ccccn3)C(=O)c3cccc(S(C)(=O)=O)c3)nc12	-9	1	-2
CC(C)NC[C@H](O)c1ccc(O)c(O)c1	-5	-7	85*!
CCOC(=O)c1cc(C2CC2)n(C2CCN(C(=O)Cc3ccc(OC)cc3)CC2)n1	-3	-4	25
CN1CCN(CCCC#N)c2ccc(F)cc21	x	-10	0
C(=Cc1ccccc1)C=NNc1ncnc2ccccc12	x	-6	161*
Cc1nc2c(s1)CN(C(=O)CN)CC2	x	-3	-6
CCOc1cc2c(cc1C=C(C#N)C#N)OC(C)C2 (stereo unspecified)	x	-5	95*
N#Cc1c(C(F)(F)F)cc(=O)n2c1[nH]c1ccccc12	x	46*	-3
c1ccc(-n2nccc2CN2C[C@@H]3[C@H](C2)[C@H]2CC[C@@H]3O2)cc1	-13	-5	11
COc1ccc(/C=C/C(=O)c2ccc(O)cc2O)cc1	x	-1	-17
O=C(NCc1cccc(Cl)c1Cl)c1cncn1-c1cccc(-c2ccccc2C(F)(F)F)c1	0	3	9
O=C(CC(c1ccccc1)c1cn(Cc2ccccc2)c2ccc([N+](=O)[O-])cc12)NCc1ccco1 (stereo unspecified)	-2	-2	-3
O=c1cc(-c2cc(O)c(O)c(O)c2)oc2cc(O)cc(O)c12	x	22	22
c1ccc(C2=Nc3ncnn3C(c3ccccc3)C2)cc1 (stereo unspecified)	1	5	1
Cc1nc2nc(N3C(=O)c4ccccc4C3=O)nn2c(C)c1Cl	x	-4	18
COc1ccc(C)cc1-n1c(SCC(=O)O)nnc1-c1cc(C)nn1C	-9	44*	8
SMILES	mcGAS inh	hcGAS inh	NPYLR7 agonist
CCNC(=S)N(CCN1CCOCC1)Cc1c(-c2ccccc2)noc1N1CCCCC1C (stereo unspecified)	-7	-8	x
Cc1ccc(C(=O)COC(=O)c2ccc(F)cc2)cc1	-7	-9	11
CC(=O)c1ccc(-n2c(=O)c3ccccc3c3ccccc3c2=O)cc1	x	-6	4
COc1ccc(CCNC(=O)c2ccccc2N2CCC(NC(=O)c3ccco3)CC2)cc1OC	78*	-3	-5
O=C(CNCc1ccco1)N1CC(=O)N(c2cccc(Cl)c2)C1	x	-1	25
COc1cccc2c1C(=O)c1c(O)c3c(c(O)c1C2=O)C[C@@](O)(C(=O)CO)C[C@@H]3O[C@H]1C[C@H](N)[C@H](O)[C@H](C)O1	x	58*	-13
CCOc1ccc(-c2[nH]ncc2-c2nc(-c3cc(OC)c(OC)c(OC)c3)no2)cc1Cl	-2	-1	-1
NC(=O)c1ccc(CN(C2CC2)C2CCc3ccccc32)cc1 (stereo unspecified)	-10	-19	0
N#CC(C#N)=C1C=C2C=C(N3CCCCCC3)CCC2CC1 (stereo unspecified)	-4	-6	673*
COC(=O)n1c(=O)oc2cc(S(=O)(=O)N3CCOCC3)ccc21	x	-6	-1
O=C(O)C1Nc2cc(Cl)cc(Cl)c2C2C=CCC12 (stereo unspecified)	62*	7	1
CCOc1ncccc1C(=O)N1CCOC(COCc2ccccc2F)C1 (stereo unspecified)	-4	-4	-5
COc1ccc(NCc2ccc(OC)c(Br)c2)cn1	-9	-13	86*
Cc1ccc2nc(Cn3cnc4c(Cl)cc(Cl)cc4c3=O)cc(=O)n2c1	x	-4	61*

Assay outcomes deposited in PubChem BioAssay by Fisher Drug Discovery Resource Center.
